High-throughput results (PubChem)
Only some compounds are listed: those with a hit (about 11% of all), similar ones and a draw of the others.
AMA1-RON2 inh: disrupts binding of P. falciparum AMA1 to RON2; AlphaScreen AMA1-biotinylated RON2 peptide binding; Potency, µM (titrated, usually from 58.2 µM), usual class: inhibitors; 360,000 tested, 0.2% active; AID 720542; note: nearly all actives have a fitted effect of over 45% in size
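AMA1 (3D7) with his tag at 25 nM final met compounds first, then biotinylated RON2 peptide at 25 nM; detection used donor plus acceptor beads, 10 µg/mL apiece, read by AlphaScreen after 30 min at room temperature.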
HCV inhibitor: inhibitors of hepatitis C virus infection; Huh7.5.1 HCVcc-Cre infection, luciferase reporter, 44 h; Potency, µM (titrated, usually from 41.8 µM), hits mostly inhibitors; 340,000 tested, 3.4% active; AID 651820
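Seed cells (1,000/well) for 4 h; treat with compound and infect with HCVcc-Cre, moi about 0.5. Incubate 44 h, then detect luciferase activity.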
Pf growth 48h: P. falciparum growth inhibition at 48 hours (one generation); P. falciparum luciferase growth in erythrocytes, 48 h; Potency, µM (top dose mostly 28.7 µM), actives largely listed as inhibitors; 310,000 tested, 5.9% active; AID 504832
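Here the parasites carry a stable luciferase gene and grow inside erythrocytes in Albumax-based RPMI medium with compound for one erythrocytic cycle. Activity is scored as loss of luminescent signal.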
AmpC inh detg: blocks E. coli AmpC beta-lactamase in detergent assay; 370,000 tested, 0.041% active; AID 485294; Potency, µM (series often up to 114 µM), actives largely listed as inhibitors; AmpC hydrolysis of nitrocefin, absorbance 480 nm, 0.01% Triton; P00811; note: nearly all actives have a fitted effect of over 25% in size
Target sequence (P00811 whole entry, looked up): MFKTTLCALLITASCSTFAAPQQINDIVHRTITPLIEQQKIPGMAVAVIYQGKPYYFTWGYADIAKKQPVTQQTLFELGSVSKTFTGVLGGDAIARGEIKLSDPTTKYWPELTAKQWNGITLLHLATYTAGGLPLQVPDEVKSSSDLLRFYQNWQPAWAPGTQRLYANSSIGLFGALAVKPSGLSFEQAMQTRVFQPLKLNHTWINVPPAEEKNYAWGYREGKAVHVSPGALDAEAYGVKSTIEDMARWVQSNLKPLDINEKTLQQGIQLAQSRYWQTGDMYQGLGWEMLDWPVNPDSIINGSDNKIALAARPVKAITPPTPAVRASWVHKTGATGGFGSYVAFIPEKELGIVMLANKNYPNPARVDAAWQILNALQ
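20 mM phosphate pH 7.0 + 0.01% (detergent screen) or 0.0001% Triton X-100; 5.3 nM AmpC reagent; cpd preinc 15 min RT; nitrocefin (800 uM stock) to start; A480 q20 s × 4 min; Activity was normalised to no-enzyme and no-compound control wells.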
AmpC no deterg: AmpC beta-lactamase inhibition without detergent; 330,000 tested, 0.52% active; AmpC nitrocefin hydrolysis, absorbance 480 nm, 0.0001% Triton; Potency, µM (doses to about 57.1 µM), most hits filed as inhibitors; AID 485341; P00811; note: nearly all actives have a fitted effect of over 20% in size
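20 mM phosphate pH 7.0 + 0.01% (detergent screen) or 0.0001% Triton X-100; 5.3 nM AmpC reagent; cpd preinc 15 min RT; nitrocefin (800 uM stock) to start; A480 q20 s × 4 min; Activity was normalised to no-enzyme and no-compound control wells.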
Pf growth 96h: P. falciparum growth inhibition at 96 hour, primary screen for plastid delayed-death inhibitors; AID 504834; P. falciparum luciferase reporter growth, 96 h; Potency, µM (highest dose often 28.7 µM), actives largely listed as inhibitors; 320,000 tested, 6.9% active
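Erythrocytes infected with luciferase-expressing P. falciparum were dispensed at 2% hematocrit and 0.05% parasitemia (final), then incubated with compounds 96 hours at 37 C in 5% CO2. Luminescence after detection reagent addition reported growth.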
A number is an active result; [ ] = another dose, or the depositor's remark. Calls come from the whole dose curve; as a rule, active = well fitted curve in the direction sought with a large enough effect; inconclusive = small, poorly fitted or top-dose-only effect, or another doubt; inactive = no such curve, though single readings can be large; an effect the other way counts as inactive or inconclusive.

How did COc1cc(/C=C2/SC(=S)NC2=O)ccc1OS(=O)(=O)c1ccc(C)cc1 do in these assays?
AMA1-RON2 inh: inactive; HCV inhibitor: inactive; Pf growth 48h: inactive; AmpC inh detg: inactive; AmpC no deterg: inactive; Pf growth 96h: 12µM

What do the screens show for `COc1ccccc1OCC(=O)Nc1sc2c(c1C(=O)NCC1CCCO1)CCC2` (centres undefined)?
AMA1-RON2 inh: inactive; HCV inhibitor: 0.89µM; Pf growth 48h: 13µM; AmpC inh detg: inactive; AmpC no deterg: inactive; Pf growth 96h: 10µM

What do the screens show for `CCCCC1=CC2=CC(=O)C(C)(OC(=O)CC)C(=O)C2=CN1c1ccc(OC)cc1` (centres undefined)?
AMA1-RON2 inh: inactive; HCV inhibitor: inactive; Pf growth 48h: 12µM; AmpC inh detg: inactive; AmpC no deterg: inactive; Pf growth 96h: 9.3µM

What do the screens show for `COc1ccc2ccccc2c1/C=N/NC(=O)c1ccccc1F`?
AMA1-RON2 inh: inactive; HCV inhibitor: inconclusive; Pf growth 48h: inactive; AmpC inh detg: inconclusive; AmpC no deterg: inactive; Pf growth 96h: inconclusive

What do the screens show for `COc1cccc(C(=O)NC2CC3CCCC(C2)N3CC(=O)Nc2ccc(N(C)C)cc2)c1` (centres undefined)?
AMA1-RON2 inh: inactive; HCV inhibitor: inconclusive; Pf growth 48h: inconclusive; AmpC inh detg: inactive; AmpC no deterg: inactive; Pf growth 96h: 12µM

How did Cc1ccc(NC(=O)CCC(=O)n2nc(C)cc2C)c(C)c1 do in these assays?
AMA1-RON2 inh: inactive; HCV inhibitor: inactive; AmpC inh detg: inactive; AmpC no deterg: inactive; Pf growth 96h: inactive

Results for Cc1ccc(-n2nc3c(N4CCC(C(=O)NCc5ccccc5Cl)CC4)nnc(C)c3c2C)cc1 ?
AmpC inh detg: inactive

Results for CCN1C(=O)N[C@@H](CCc2ccccc2)C(C(C)=O)=C1C ?
AMA1-RON2 inh: inactive; HCV inhibitor: inconclusive

Results for Cc1ccc(NC(=O)C2SC(=Nc3ccccc3)C(C(=O)Nc3ccc(Cl)cc3)=C2N)cc1 (centres undefined) ?
AMA1-RON2 inh: inactive; HCV inhibitor: inconclusive; Pf growth 48h: inconclusive; AmpC inh detg: inactive; AmpC no deterg: inactive[2.29 µM]; Pf growth 96h: inconclusive

What do the screens show for `O=c1[nH]c(N/N=C\c2ccc3c(c2)OCO3)nc2ccccc12`?
AMA1-RON2 inh: inactive; HCV inhibitor: inactive; Pf growth 48h: inactive; AmpC inh detg: inactive; AmpC no deterg: inactive; Pf growth 96h: inactive

What do the screens show for `CCOC(=O)N1CCN(C(=O)/C(=C/c2cccc3ccccc23)NC(=O)c2ccc(OC)cc2)CC1`?
AMA1-RON2 inh: inactive; HCV inhibitor: inconclusive; Pf growth 48h: 13µM; AmpC inh detg: inactive; AmpC no deterg: inactive; Pf growth 96h: 9.3µM

Results for CCOC(=O)[C@H]1[C@H]2COc3ccccc3[C@@H]2N2C(=O)c3cc(OC)c(OC)cc3NC(=O)[C@@]12C ?
AMA1-RON2 inh: inactive; HCV inhibitor: inactive; Pf growth 48h: inconclusive; AmpC inh detg: inactive; AmpC no deterg: inactive; Pf growth 96h: inconclusive

What do the screens show for `CC(C)(C)Nc1nc(Cl)nc(NC(C)(C)C)n1`?
AMA1-RON2 inh: inactive; HCV inhibitor: inactive; Pf growth 48h: inactive; AmpC inh detg: inactive; AmpC no deterg: inactive; Pf growth 96h: 15µM

What do the screens show for `COc1ccc2c(c1)c1ncnc(N3CCN(Cc4ccc5c(c4)OCO5)CC3)c1n2C`?
Pf growth 48h: inconclusive; AmpC inh detg: inactive; AmpC no deterg: inactive; Pf growth 96h: inactive

How did Cc1cc(NC(=O)CSc2nc3ccccc3c(=O)n2Cc2ccc(F)cc2)no1 do in these assays?
AMA1-RON2 inh: inactive; HCV inhibitor: inconclusive; Pf growth 48h: inconclusive; AmpC inh detg: inactive; AmpC no deterg: inactive; Pf growth 96h: 12µM

Results for COc1ccc(C(=O)CC2(O)C(=O)N(Cc3ccccc3)c3ccc(Br)cc32)cc1 (centres undefined) ?
AmpC inh detg: inactive

Results for CNC(=S)N1CCN(c2nc(-c3ccc(Cl)cc3)cs2)CC1 ?
AMA1-RON2 inh: inconclusive; HCV inhibitor: inconclusive; Pf growth 48h: inconclusive; AmpC inh detg: inactive; AmpC no deterg: inactive; Pf growth 96h: 7.4µM

Results for CC(C[N+](C)(C)C)OC(=O)C1(c2ccccc2)CCCC1 (centres undefined) ?
AMA1-RON2 inh: inactive; HCV inhibitor: inactive; Pf growth 48h: 10µM; AmpC inh detg: inactive; AmpC no deterg: inactive; Pf growth 96h: inconclusive
